Experimental data published in PubChem BioAssay AID1159580 (chemical genetic matrix, 2015).
Where “and” joins values, the source holds several entries; their conditions need not be identical. Equal values may be shown once. Among all 5,500 compounds or so, about 2,000 (36%) were called active. Not shown: some 18% with an inconclusive outcome. No stated cut-off is given here; in the data, active means normalized growth mostly below about 0.91 (no sharp cut-off); inconclusive means no clear call, values can overlap the other calls; inactive means mostly above about 0.92. The list shows a part of the results.

Test: chemical genetic growth profiling, strain panel (AID 1159580);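 further: tested at 20 µM; growth read once vehicle control cultures reached saturation at 30 °C; 1 = growth at the plate median or of vehicle wells; lower values mean less growth of the strain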
Settings: S. cerevisiae deletion strains, growth OD

Measured: normalized growth

CC1(C)S[C@@H]2[C@H](NC(=O)[C@H](NC(=O)N3CCNC3=O)c3ccccc3)C(=O)N2C1C(=O)O (stereo partly drawn)
inactive: locus YAL021C, strain ccr4, hits give low values 0.989 | locus YAL026C, strain drs2, hits give low values 0.984 | locus YAL030W, strain snc1, hits give low values 0.969 | locus YBL061C, strain skt5, hits give low values 0.971 | locus YBR009C, strain hhf1, hits give low values 0.995 | locus YBR021W, strain FUR4, hits give low values 1.04 | locus YBR023C, strain chs3, hits give low values 0.979 | locus YBR171W, strain sec66, hits give low values 0.974 | locus YBR229C, strain ROT2, hits give low values 1 | locus YBR231C, strain swc5, hits give low values 0.984 | locus YBR279W, strain paf1, hits give low values 0.993 | locus YCL011C, strain gbp2, hits give low values 0.964 | locus YCL016C, strain dcc1, hits give low values 0.986 | locus YCL029C, strain bik1, hits give low values 0.99 | locus YCL061C, strain MRC1, hits give low values 0.99 | locus YCL069W, strain vba3, hits give low values 0.996 | locus YCR088W, strain abp1, hits give low values 0.985 | locus YDL005C, strain med2, hits give low values 0.978 | locus YDL035C, strain GPR1, hits give low values 0.992 | locus YDL040C, strain nat1, hits give low values 0.984 | locus YDL074C, strain BRE1, hits give low values 1.06 | locus YDL101C, strain DUN1, hits give low values 0.998 | locus YDL134C, strain PPH21, hits give low values 1 | locus YDL185W, strain tfp1, hits give low values 0.952 | locus YDL192W, strain arf1, hits give low values 0.982 | locus YDR001C, strain nth1, hits give low values 0.975 | locus YDR069C, strain doa4, hits give low values 0.988 | locus YDR101C, strain arx1, hits give low values 1.03 | locus YDR137W, strain rgp1, hits give low values 0.977 | locus YDR159W, strain sac3, hits give low values 1 | locus YDR162C, strain NBP2, hits give low values 0.972 | locus YDR195W, strain ref2 0.995 | locus YDR297W, strain sur2, hits give low values 0.979 | locus YDR318W, strain mcm21, hits give low values 0.988 | locus YDR334W, strain swr1, hits give low values 0.935 | locus YDR335W, strain msn5, hits give low values 0.971 | locus YDR388W, hits give low values 0.987 | locus YDR392W, strain spt3, hits give low values 0.908 | locus YDR502C, strain sam2, hits give low values 1 | locus YEL003W, strain gim4, hits give low values 0.994 | locus YEL037C, strain rad23, hits give low values 0.984 | locus YEL061C, strain CIN8 (second series), hits give low values 0.984 | locus YEL061C, strain CIN8, hits give low values 0.996 | locus YER015W, strain faa2, hits give low values 0.971 | locus YER016W, strain bim1, hits give low values 1 | locus YER110C, hits give low values 0.982 | locus YER111C, strain swi4, hits give low values 0.983 | locus YER155C, strain BEM2 (second series), hits give low values 0.993 | locus YER155C, strain BEM2, hits give low values 1.01 | locus YER167W, strain BCK2, hits give low values 0.997 | locus YFR010W, strain ubp6, hits give low values 0.967 | locus YGL078C, strain dbp3, hits give low values 0.989 | locus YGL086W, strain mad1, hits give low values 1.02 | locus YGL167C, strain pmr1, hits give low values 0.987 | locus YGL173C, strain kem1, hits give low values 0.967 | locus YGL227W, strain vid30, hits give low values 0.994 | locus YGL240W, strain doc1, hits give low values 1 | locus YGL248W, strain PDE1, hits give low values 1.01 | locus YGL253W, strain hxk2, hits give low values 0.996 | locus YGR135W, strain pre9, hits give low values 0.95 | locus YGR252W, strain gcn5, hits give low values 1 | locus YHR013C, strain ard1, hits give low values 0.957 | locus YHR027C, strain rpn1, hits give low values 0.966 | locus YHR030C, strain SLT2, hits give low values 0.984 and 0.983 | locus YHR079C, strain IRE1 (second series), hits give low values 0.983 | locus YHR079C, strain IRE1, hits give low values 0.963 | locus YHR094C, strain hxt1, hits give low values 0.982 | locus YHR129C, strain ARP1, hits give low values 0.997 | locus YHR142W, strain chs7, hits give low values 0.955 | locus YHR200W, strain rpn10, hits give low values 0.989 | locus YIL066C, strain RNR3, hits give low values 0.99 | locus YIL073C, strain SPO22, hits give low values 0.902 | locus YIL125W, strain kgd1, hits give low values 1 | locus YIR030C, strain dcg1, hits give low values 0.969 | locus YJL092W, strain hpr5, hits give low values 0.988 | locus YJL095W, strain BCK1 (second series), hits give low values 0.989 | locus YJL095W, strain BCK1, hits give low values 1.04 and 0.971 | locus YJL115W, strain asf1, hits give low values 0.96 | locus YJL129C, strain trk1, hits give low values 1.01 | locus YJL134W, strain LCB3, hits give low values 0.993 | locus YJL154C, strain vps35, hits give low values 0.972 | locus YJL164C, strain tpk1, hits give low values 0.996 | locus YJL166W, strain qcr8, hits give low values 0.956 | locus YJL168C, strain set2, hits give low values 0.998 | locus YJL187C, strain SWE1 (second series), hits give low values 1 | locus YJL187C, strain SWE1, hits give low values 0.988 | locus YJR043C, strain POL32, hits give low values 1.03 | locus YJR066W, strain TOR1, hits give low values 0.966
